Inhibition data for 94 compounds are collected here from PubChem BioAssay AID1578 (Sanford-Burnham Center for Chemical Genomics, 2009).

Among all 290,000 compounds or so, about 3,000 (1%) were called active. Cut-off read from the data, not from the text of the source: active = inhibition mostly above about 36% (no sharp cut-off); inactive = mostly below about 34%. This excerpt belongs to a sample that is enriched for actives.

This assay in a line: NOD1 signaling inhibitors, primary screen, cell-based, luminescence, uHTS (AID 1578).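 Note: HEK-293T reporter cells stimulated with the NOD1 agonist gamma-tri-DAP.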 To be noted: NOD1-driven NF-kB luciferase reporter cells, at 4 µM, hits give high values. For orientation: Reporter assays use an easily measured gene product as a stand-in for the process of interest.
The inhibition is the change of the read-out against control, counted positive when it falls. Take `COCCOC(=O)C1=C(C)NC(=S)NC1/C=C/c1ccccc1` (centres undefined): the inhibition is -9.4% (inactive).

Turning to `Cc1ccc(/C=C2/SC(=Nc3ccc(F)cc3)NC2=O)s1`, the inhibition is -8.8% (inactive).

Take `N#CCSc1nnc(-c2ccc3c(c2)OCO3)o1`: the inhibition was -37.8% (inactive).

Turning to `CC(=O)Nc1ccc2sc(C)nc2c1`, the inhibition is -14.2% (inactive).

As to `CN1CCN(C(=S)SCC(=O)Nc2nc(-c3ccccc3)c(-c3ccccc3)o2)CC1`, the inhibition was -3.5% (inactive).

Consider `CCc1ccc(NC(=O)CCCN2C(=S)NC(C)(C)CC2C)cc1` (centres undefined), for which the inhibition is -30.4% (inactive).

On to `O=C(COc1ccccc1)Nc1ccc(Cl)c(-c2nc3ncccc3o2)c1`, for which the inhibition was -25.6% (inactive).

Take `Cn1c(SCC(=O)NC2CCCCC2)nnc1-c1ccc(N)cc1`: the inhibition was -10.1% (inactive).

With `Cc1[nH][nH]c(=O)c1C(c1c(C)[nH][nH]c1=O)c1cn(Cc2ccccc2Cl)c2ccccc12`, the inhibition is 83.9% (active).

For `COc1ccc(CN2CCN(c3cccc(C)c3C)CC2)cc1OC`, the inhibition was 21.4% (inactive).

As to `O=S1(=O)CCOCCCN1Cc1ccccc1`, the inhibition is -16.6% (inactive).

As for `Cc1cccc(N=N/C(=C\O)C(=O)c2cccs2)c1`, the inhibition is 27% (inactive).

Turning to `CC1CCN(C(=O)C2CCN(S(=O)(=O)c3ccc(-n4cnnn4)cc3)CC2)CC1`, the inhibition is -10.6% (inactive).

Turning to `Cc1ccccc1OCCCC(=O)Nc1nccs1`, the inhibition is 6.5% (inactive).

On to `CC(C)[C@H]1COC(NC2=N[C@@H](C(C)C)CO2)=N1`, for which the inhibition is 75.5% (active).

As for `O=C(NCCc1ccccc1)c1ccc2nccnc2c1`, the inhibition was 66.7% (active).

Turning to `c1ccc(CNc2ncnc3sccc23)cc1`, the inhibition is 31.8% (inactive).

On to `CCC(=O)NC(=S)Nc1cccc(Cl)c1N1CCCC1`, for which the inhibition was 55.9% (active).

Regarding `CCn1cc(Br)c(C(=O)Nc2sc3c(c2C(N)=O)CCCC3)n1`, the inhibition was -18.1% (inactive).

Take `CCN1C(=O)C(O)(CC(=O)/C=C/C=C/c2ccccc2)c2ccccc21` (centres undefined): the inhibition is -4.8% (inactive).

Take `CC(NC(=O)c1ccc2nc[nH]c2c1)c1ccccc1` (centres undefined): the inhibition is -33.6% (inactive).

For `O=C(CCl)Nc1c[nH]c(=O)[nH]c1=O`, the inhibition is -31.2% (inactive).

Regarding `O=C(N/N=C/c1coc2ccc(Cl)cc2c1=O)c1cc(O)cc(O)c1`, the inhibition was 31.6% (inactive).

Take `COCCCN=C1NN=C(c2cc(C)n(Cc3ccccc3Cl)c2C)CS1`: the inhibition was -46.7% (inactive).

As for `COc1ccc(OCc2cccc(C(=O)NN)c2)cc1`, the inhibition was 38.9% (inactive).

Regarding `N#C/C(=C(/O)COC(=O)Cc1c[nH]c2ccccc12)c1nc2ccccc2[nH]1`, the inhibition is -14.1% (inactive).

With `CCSc1nsc(NC(=O)Nc2cccc(OC)c2)n1`, the inhibition was 52.2% (inactive).

As for `N#Cc1ccc(N2CCCC2C(=O)O)c([N+](=O)[O-])c1` (centres undefined), the inhibition is 6.2% (inactive).

As for `CN(C)c1ccc(/C=C/c2ccc3ccccc3[n+]2C)cc1`, the inhibition was 43.8% (inactive).

Turning to `O=C(COc1ccc2ccc(=O)oc2c1)Nc1ccc(CCO)cc1`, the inhibition is -6% (inactive).

Consider `NS(=O)(=O)c1cccc(NC(=O)COC(=O)CCSc2ccccc2)c1`, for which the inhibition was -26.8% (inactive).

As for `CCCCS(=O)(=O)C1CCS(=O)(=O)C1` (centres undefined), the inhibition was -31.7% (inactive).

Regarding `CN1CCN(c2ccc(-c3ccnn3C(=O)Nc3cccc(C(F)(F)F)c3)cc2)CC1`, the inhibition was 19.1% (inactive).

In the case of `Cc1ccc(Nc2ccccc2N)cc1`, the inhibition is 59.7% (active).

For the compound `COc1ccc(CCNC(=O)C(C)OC(=O)c2ccco2)cc1OC` (centres undefined), the inhibition was -19.4% (inactive).

Consider `COc1ccc(NC(=O)C(=O)NCCN2CCN(C(=O)c3ccc(C)cc3)CC2)cc1`, for which the inhibition is -23% (inactive).

For `Cc1[nH]c2ccccc2c1C(=O)/C=C/c1ccccc1Cl`, the inhibition was -24.5% (inactive).

With `Cc1[nH]n(-c2ccccc2)c(=O)c1C=NCCc1ccccc1`, the inhibition is -43.1% (inactive).

As for `CCCCC(=O)Nc1cc2nn(-c3ccc(OC)cc3)nc2cc1C`, the inhibition is -94.7% (inactive).

Turning to `CCOc1ccc(C(=O)Nn2cnnc2)cc1OCC`, the inhibition was -0.7% (inactive).

In the case of `CCOc1cccc(NC(=O)C2CC(=O)N(C)C(=Nc3ccccc3)S2)c1` (centres undefined), the inhibition was 5.5% (inactive).

As for `COCCc1nnc(NC(=O)C23CC4CC(CC(C4)C2)C3)s1`, the inhibition is -34.2% (inactive).

With `CCOC(=O)CSc1nc(N)c(C#N)cc1C#N`, the inhibition is -40.2% (inactive).

As to `CCC(C(=O)O)N1C(=O)C2CCCCC2C1=O` (centres undefined), the inhibition is 4.4% (inactive).

Regarding `Cc1cc(Cl)c(S(=O)(=O)Nc2cc(S(=O)(=O)N3CCOCC3)ccc2F)cc1OCC(N)=O`, the inhibition is -11.8% (inactive).

As for `CC(C)n1c(O)c(N=NC(=O)CNC(=O)c2cccnc2)c2ccccc21`, the inhibition was -19.7% (inactive).

`O=C(NC1CCCCC1)c1ccc(S(=O)(=O)c2ccccc2Cl)c([N+](=O)[O-])c1`: the inhibition is 91.4% (active).

For the compound `O=C(N/N=C/c1ccc(N2CCOCC2)cc1)c1ccccc1OCCOc1ccccc1`, the inhibition was 58.8% (active).

Regarding `O=C(Nc1sc2c(c1C(=O)O)CCC2)c1ccccc1Cl`, the inhibition is 17.5% (inactive).

Take `CCN(C(=O)COc1ccccc1)c1nnc(-c2cccnc2)s1`: the inhibition was -10.9% (inactive).

Turning to `CCOC(=O)C1=C(CSc2nc3ccccc3s2)NC(=O)NC1c1ccc(OC)cc1` (centres undefined), the inhibition was 67.5% (active).

For the compound `Cc1ccc(S(=O)(=O)NC(CC(=O)O)c2cccs2)cc1` (centres undefined), the inhibition was -21.8% (inactive).

For `O=C(O)c1cccc(CN2C(=O)S/C(=C/c3cccc([N+](=O)[O-])c3)C2=O)c1`, the inhibition was 1.5% (inactive).

On to `C(=N\Nc1nc(N2CCCC2)nc(N2CCCC2)n1)/c1ccccc1OCc1ccccc1`, for which the inhibition is 7.9% (inactive).

Regarding `C=CCN(Cc1cc(OC)ccc1OC)S(=O)(=O)N(C)C`, the inhibition is 3.4% (inactive).

As to `Cc1nn(-c2ccccc2)nc1C(=O)NNC(=O)c1ccc(C(F)(F)F)cc1`, the inhibition is -5.6% (inactive).

For `Cc1cccc(CC(=O)OCn2nnc3ccccc3c2=O)c1`, the inhibition is -15.8% (inactive).

Take `CCOC(=O)C1=C(CC)Nc2ccccc2N=C1NC(=O)c1oc2ccccc2c1C`: the inhibition was 56.6% (active).

With `CCC(=O)c1c[nH]c(C(=O)N2CCOCC2)c1`, the inhibition is -10.3% (inactive).

For the compound `Cc1ccc(NC(=O)Cn2ncc3c([nH]c4ccccc43)c2=O)cc1Cl`, the inhibition was 1.5% (inactive).

With `CC(=O)C1=C(c2ccc(Br)cc2)C(=O)c2ccccc2C1=O`, the inhibition is 98.1% (active).

With `CN(CCCCCCCCC(=O)/C=N/O)Cc1ccccc1`, the inhibition is -3.1% (inactive).

In the case of `O=C(c1ccc(Cl)c([N+](=O)[O-])c1)N1CCN(c2ccccn2)CC1`, the inhibition was -1.9% (inactive).

Consider `COc1cc(S(=O)(=O)NCc2ccncc2)c(OC)cc1C`, for which the inhibition is -15.2% (inactive).

`O=C(CCN1C(=O)/C(=C/c2ccc(F)cc2)SC1=S)Nc1cc([N+](=O)[O-])ccc1O`: the inhibition is -1.3% (inactive).

Regarding `CCOC(=O)C1CCCN(C(=O)CCCn2nnnc2CN2CCC(C)CC2)C1` (centres undefined), the inhibition was -6.9% (inactive).

For `COc1ccc(C(=O)NCCN2CCOCC2)c(OC)c1OC`, the inhibition is 4.8% (inactive).

Turning to `CCC(CC)c1nnc(NC(=O)c2ccc(N3CCCC3=O)cc2)s1`, the inhibition was -14.4% (inactive).

Consider `CC(C)CCOc1ccc(Cl)cc1CN1CCOCC1`, for which the inhibition was -26.5% (inactive).

For the compound `CC(C)c1cc(C(=O)O)on1`, the inhibition was -10.1% (inactive).

As for `COCCn1c(Cc2ccccc2)nnc1SCC(=O)Nc1cc(C)on1`, the inhibition is -22.5% (inactive).

Consider `Cc1ccc2c(c1)C1CN(C)CCC1N2C(=S)NC(=O)c1ccc(Br)cc1` (centres undefined), for which the inhibition is 61.2% (active).

For the compound `CCC1Oc2ccc(C)cc2N(CC(=O)N(Cc2ccncc2)Cc2ccco2)C1=O` (centres undefined), the inhibition is -36.7% (inactive).

For `COc1ccc(-n2c(SCC(=O)Nc3ncc(Cl)cc3Cl)nc3ccccc32)cc1`, the inhibition is 58.9% (active).

With `Clc1cccc(CN2CCc3c([nH]c4ccccc34)C2)c1`, the inhibition is 73.3% (active).

For `COC(=O)C(=Cc1ccccc1[N+](=O)[O-])C(=O)OC`, the inhibition was 28.4% (active).

On to `COC(=O)C1CC23C=CCN4CCC5(c6ccccc6NC15C2C)C43` (centres undefined), for which the inhibition was 46.8% (active).

On to `CC(C)C(=O)Nc1ccc(NC(=O)c2ccccc2Cl)nc1`, for which the inhibition is -13.2% (inactive).

As for `C#CC(=O)N(c1cc(OC)ccc1OC)C(C(=O)NC1CCCC1)c1cccs1` (centres undefined), the inhibition is -17.4% (inactive).

For `Cc1ccc(-n2nnc(-c3nccs3)n2)cc1`, the inhibition is 77.8% (active).

On to `CCCCCc1cc(=O)oc2c(C(CCN3CCCCC3)c3ccc4c(c3)OCO4)c(OC)cc(OC)c12` (centres undefined), for which the inhibition was 2.9% (inactive).

As for `CN=c1scc(-c2ccccc2F)n1/N=C/c1ccc(O)c(O)c1O`, the inhibition was -44.9% (inactive).

Take `COc1ccccc1C1CCN(Cc2ccc(C)cc2)CC1`: the inhibition was 4.9% (inactive).

Regarding `N#CCCN(C(=O)Nc1ccc(Cl)cc1)c1ccccc1`, the inhibition was -13% (inactive).

Consider `CC(NC(=O)OC1CCCCC1)N1C(=O)C2C3C=CC(C3)C2C1=O` (centres undefined), for which the inhibition is -1.3% (inactive).

Turning to `Cc1ccc(NC2=Nc3ccccc3N3C2=Nc2c(c(C)nn2-c2ccccc2)C3c2ccc(O)c(O)c2)cc1` (centres undefined), the inhibition is 2.5% (inactive).

As to `COc1ccc(Cc2nc3ccc(C(=O)N4CCCC4)cc3o2)cc1OC`, the inhibition was 1.3% (inactive).

On to `COc1ccccc1C(=O)Nc1ccc2c(c1)CCCN2C(=O)c1cccs1`, for which the inhibition is -18.3% (inactive).

Regarding `O=C(O)c1ccc2nc(-c3ccccc3)sc2c1`, the inhibition is 26.5% (inactive).

Turning to `CCC1CCC(C(=O)NC(C(=O)NCCN2CCOCC2)C(C)C)CC1` (centres undefined), the inhibition is -24.4% (inactive).

Regarding `Oc1[nH]c2ccccc2c1N=Nc1cccc(Cl)c1`, the inhibition was -10.3% (inactive).

For the compound `CCC(C(=O)NC1CCCC1)N(C(=O)Cn1nnc(-c2ccc(OC)c(OC)c2)n1)c1cccc(O)c1` (centres undefined), the inhibition was -30.7% (inactive).

In the case of `COc1ccc(O)c(/C=N/NC(=S)Nc2cccc(S(=O)(=O)N(C)C)c2)c1`, the inhibition is -37% (inactive).

Take `COc1ccc(/C=C2\COc3ccccc3C2=O)c(OC)c1`: the inhibition was -27.3% (inactive).
